Where “and” joins values, the source holds several entries; their conditions need not be identical. Equal values may be shown once. A number with no mark means an inactive call. Inconclusive results are not listed. Entries that show only a call come without a potency. Calls of active or inactive are those of the source. Calls follow the shape of the full dose curve.
Tests used:
[1] = biological target: Acetylcholinesterase (Homo sapiens) (UniProt P22303); test: Acetylcholinesterase (AChE) small molecule antagonists: colormetric cell-based qHTS assay (AID 1347395); conditions: SH-SY5Y cells AChE activity, colorimetric (Ellman); series mostly up to 115 µM; also: nearly all actives have a fitted effect of over 30% in size; also: potency is read from the fitted curve at half-maximal effect
Method in brief: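 AChE inhibition read colorimetrically via DTNB–thiocholine in SH-SY5Y cells. Compound 30 min, substrate 90 min, both 37 C.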

[2] = biological target: Acetylcholinesterase (Homo sapiens) (UniProt P22303); test: Acetylcholinesterase (AChE) small molecule antagonists: enzyme-based qHTS assay (AID 1347397); conditions: Potency: AChE enzyme activity inhibition; outcome: AChE enzyme activity inhibition; series mostly up to 115 µM; also: nearly all actives have a fitted effect of over 55% in size
Method in brief: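 Human recombinant acetylcholinesterase; substrate acetylthiocholine; thiocholine quantified with DTNB (colorimetric). Compound preincubation 30 min RT; reaction 10 min RT.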

[3] = biological target: Acetylcholinesterase (Homo sapiens) (UniProt P22303); test: Acetylcholinesterase (AChE) small molecule antagonists: enzyme-based qHTS assay with human liver microsomes (AID 1347399); conditions: Potency: qHTS inhibition; outcome: qHTS inhibition; series mostly up to 115 µM; also: nearly all actives have a fitted effect of over 60% in size
Method in brief: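 Recombinant human AChE (50 mU/mL in the enzyme mix) and human liver microsomes (0.25 mg/mL final) were preincubated with compound and NADPH (0.25 mg/mL final) for 30 min at 37 C. Acetylthiocholine/DTNB was then added; thiocholine was read colorimetrically after 10 min at room temperature.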

[4] = biological target: Acetylcholinesterase (Homo sapiens) (UniProt P22303); test: Acetylcholinesterase (AChE) small molecule antagonists: fluorescence cell-based qHTS assay (AID 1347398); conditions: SH-SY5Y cells; Potency: AChE activity; outcome: AChE activity; series mostly up to 115 µM; also: nearly all actives have a fitted effect of over 50% in size
Method in brief: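 Thiocholine generated from acetylthiocholine by SH-SY5Y cell AChE is detected with Thiolite Green (Ex/Em 490/520 nm) after 40 min at room temperature, following 30 min compound pretreatment at 37 C.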

Sequence of Acetylcholinesterase (Homo sapiens) (P22303 whole entry, looked up): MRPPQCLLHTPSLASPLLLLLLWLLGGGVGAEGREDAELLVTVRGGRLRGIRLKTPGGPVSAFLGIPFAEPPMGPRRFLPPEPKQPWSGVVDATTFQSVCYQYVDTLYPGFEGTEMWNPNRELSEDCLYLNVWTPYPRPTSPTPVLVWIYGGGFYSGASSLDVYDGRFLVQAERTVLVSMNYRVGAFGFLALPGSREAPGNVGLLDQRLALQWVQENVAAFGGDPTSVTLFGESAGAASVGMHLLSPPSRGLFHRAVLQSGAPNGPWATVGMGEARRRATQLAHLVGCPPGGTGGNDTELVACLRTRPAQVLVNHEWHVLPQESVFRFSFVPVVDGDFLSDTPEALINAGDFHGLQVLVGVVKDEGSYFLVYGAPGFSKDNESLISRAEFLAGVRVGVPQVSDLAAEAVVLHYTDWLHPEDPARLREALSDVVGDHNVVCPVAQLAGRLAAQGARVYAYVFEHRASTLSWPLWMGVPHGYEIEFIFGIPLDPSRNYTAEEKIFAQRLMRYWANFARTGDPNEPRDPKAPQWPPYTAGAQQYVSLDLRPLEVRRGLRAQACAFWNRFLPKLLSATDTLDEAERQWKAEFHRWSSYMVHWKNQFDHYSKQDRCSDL

SMILES	Potency [1]	Potency [2]	Potency [3]	Potency [4]
CC(=O)Nc1ccc(C)c(Cl)c1	inactive	inactive	inactive	–
CCCCN1C(=O)c2ccccc2C1=O	inactive	inactive	inactive	–
COC(=O)CC(=O)OC	inactive	inactive	inactive	–
CNC(=O)c1cc(Oc2ccc(NC(=O)Nc3ccc(Cl)c(C(F)(F)F)c3)cc2)ccn1	inactive	inactive	inactive	–
O=C(CCCCCCCCc1cccnc1)N1CCC(C=C(c2ccccc2)c2ccccc2)CC1	inactive	inactive	inactive	–
CCCC(=O)OCCC(C)CCC=C(C)C (stereo unspecified)	inactive	inactive	inactive	–
CC(=O)N[C@@H](CCC(N)=O)C(=O)O	inactive	inactive	inactive	–
Cc1ccc2nc(-c3ccc(N)cc3)sc2c1S(=O)(=O)O	inactive	inactive	inactive	–
CCC(C)N (stereo unspecified)	inactive	inactive	inactive	–
CCn1ccnc1CC1COc2ccccc2O1 (stereo unspecified)	inactive	inactive	inactive	–
CCCCOC(=O)CCS	inactive	inactive	inactive	–
NCCCCCC(=O)O	inactive	inactive	inactive	–
O=C(O)CC(=O)C(=O)O	inactive	inactive	inactive	–
CC(C)CCCCCCN	inactive	inactive	inactive	–
CC(C)=CCl	inactive	inactive	inactive	–
Cc1ccc(C(=O)c2ccc(CC(=O)O)n2C)cc1	inactive	inactive	inactive	–
O=S(=O)(O)CCO	inactive	inactive	inactive	–
O=C1OC(c2ccc(O)cc2)(c2ccc(O)cc2)c2ccccc21	35.6 µM (active) and 24.5 µM (active)	inactive	inactive	–
c1cc(C(c2ccc(OCC3CO3)cc2)C(c2ccc(OCC3CO3)cc2)c2ccc(OCC3CO3)cc2)ccc1OCC1CO1 (stereo unspecified)	inactive	inactive	inactive	–
CCc1oc2ccccc2c1C(=O)c1cc(I)c(O)c(I)c1	inactive	inactive	inactive	–
O[C@@H]1CO[C@H]2[C@@H]1OC[C@@H]2O	inactive	inactive	inactive	–
CC(C)CCCC(=O)O	inactive	inactive	inactive	–
Clc1ccc2c(Cl)ccnc2c1	inactive	inactive	inactive	–
CCc1oc2ccccc2c1C(=O)c1cc(Br)c(O)c(Br)c1	inactive	–	inactive	inactive
CC(=O)CCc1ccc(OC(C)=O)cc1	inactive	inactive	inactive	–
CCCCCCCCCCCSCC(=O)O	inactive	inactive	inactive	–
O=C(O)CC(C(=O)O)C(CC(=O)O)C(=O)O (stereo unspecified)	inactive	inactive	inactive	–

— PubChem BioAssay (Tox21)
